For 40 compounds, XTT viability results are on record in the supplement of paper PMC6805474.

The assay deals with Schistosoma mansoni schistosomula (LE). The assay is described as follows: XTT viability relative to DMSO control; higher = more viable (less active). The note with it: 72 h; 10 µM. The protocol:
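XTT/PMS was then added for a further 24 h (72 h total) and A450 was read. % viability = (sample - heat-killed control)/(DMSO control - heat-killed control) x 100, from duplicate wells in two independent experiments.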
On the technique in general: Tetrazolium dyes change colour on reduction, which living cells bring about.
With `CCC(Sc1nc2ccccc2o1)C(=O)Nc1nccs1` (stereo not given), the XTT viability turned out to be 7.06%.
Then `COc1cccc(OCC(=O)c2ccc(Br)cc2)c1`, with 101%; and `CCn1ncc2c(NC3CCOCC3)c(CNC(=O)c3ccnn3C)c(C)nc21`, with 92.5%.
Then `Cc1nc2ccccn2c1C(=O)NCc1ccc(Cl)cc1`, with 81%.
As for `O=C(Nc1ccc2c(c1)B(O)OC2)c1ccccc1C(F)(F)F`, the XTT viability was found to be 71.1%.
Then `c1ccc(-c2cc(N3CCCCC3)c3ccccc3n2)nc1`, with 59.9%; and `Cc1noc(C)c1C(=O)N1CCCC(c2[nH]c3c(C)cccc3c2-c2ccncc2)C1` (stereo not given), with 67.5%; and `COc1cccc(-n2nnnc2S(C)(=O)=O)c1`, with -0.214%.
As to `Nc1ncnc2c1c(-c1cnc3ccccc3c1)nn2CC1CCNCC1`, the XTT viability was determined as 169%.
Then `Nc1ncnc2c1c(Cc1cccc3ccccc13)nn2CC1CCNCC1`, with 96.2%; and `Brc1c(-c2ccc3c(c2)OCO3)nc2ncccn12`, with 99.9%; and `c1cc(C2=NCCN2)cc(-c2cc(-c3ccc(C4=NCCN4)cc3)no2)c1`, with 115%.
Take `O=C(NCc1nnc2n1CCCCC2)c1ccc(-c2ccc(F)cc2)o1`: the XTT viability was 97.1%.
The figure for `CCN(CC)CCCN1CCN(C(=O)c2cccc(-c3noc(C(F)(F)F)n3)c2)CC1` is 97.3%; for `CN1CCN(S(=O)(=O)c2ccc(-c3ccc4c(Nc5ccc6nn[nH]c6c5)ccnc4c3)cc2)CC1` it is 152%; for `CNCCC(Oc1ccc(C(F)(F)F)cc1)c1ccccc1` (stereo not given) it is 20.4%.
On to `CCCCc1ccc(NC(=O)Nc2ccc(O[C@H]3CCCC[C@@H]3N(C)c3ccccc3)c(F)c2)cc1`, for which the XTT viability worked out at 33.7%.
Turning to `Clc1ccc(Cl)c(CO[C@H]2CCCC[C@@H]2n2ccnc2)c1`, the XTT viability is 109%.
The figure for `CC(C)(C)c1cnc(NC(=O)c2ccccc2O)s1` is 79.9%.
As for `Cc1nnc(NCc2cccc(Cl)c2)c2ccccc12`, the XTT viability was 102%.
On to `COc1cccc2c(C)nc(N=C(N)N)nc12`, for which the XTT viability turned out to be 93.3%.
The figure for `CNC(=O)c1cc(S(=O)(=O)N2CCN(c3ccccn3)CC2)cs1` is 73.4%; for `CC1=Nc2ccc(Cl)cc2C(O)(c2ccc(C)cc2)N1CCN1CCCCC1` (stereo not given) it is -4.23%.
Then `O=C(NCc1ccoc1)N1CCN(Cc2ccc3c(c2)OCO3)CC1`, with 76.2%.
Then `Cc1ccc(NC(=O)CC2COc3ccccc3O2)cc1Cl` (stereo not given), with 125%; and `O=C(Nc1ccc(C(F)(F)F)c(C(F)(F)F)c1)c1cc(Cl)ccc1O`, with 35.4%.
With `COc1ccc(Oc2ccc([C@@H](C)N(C)c3ncc4c(N)nc(N)nc4n3)cc2)cc1`, the XTT viability came out at 4.74%.
Then `CC(=O)NCC1CN(c2ccc(-c3ccc(CNCc4cn[nH]n4)cc3)c(F)c2)C(=O)O1` (stereo not given), with 108%; and `CC(C)(C)c1cc(C(=O)Nc2cccnc2)cc(C(=O)Nc2cccnc2)c1`, with 79.8%; and `CS(=O)(=O)N1CCC(Cn2nc(Cc3cccc4ccccc34)c3c(N)ncnc32)CC1`, with 122%.
Then `O=C(Nc1nnc(-c2ccc(Cl)cc2)o1)c1cccc(C(F)(F)F)c1`, with -9.98%; and `CCc1ccc([C@@H]2C[C@H](C(F)(F)F)n3ncc(C(=O)NCc4ccc(OC)cc4)c3N2)cc1`, with 99.5%.
Then `NCCN(C(=O)c1ccc(Cl)cc1Cl)c1ccc(OCc2ccc(Cl)cc2)cc1`, with 22.7%.
As to `Nc1nccc2ccc(-c3ccc4nccn4c3)cc12`, the XTT viability worked out at 41.1%.
The figure for `Cc1cnc(N2CCN[C@@H](Cc3ccccc3)C2)nc1Oc1ccc(-n2ccnc2)cc1` is 17.8%.
The figure for `CCc1ccccc1-n1c(C)cn2c3c(=O)n(C(C(=O)OC)C(C)C)c(=O)n(C)c3nc12` (stereo not given) is 108%.
The figure for `COc1nc2ccc(Br)cc2cc1[C@@H](c1ccccc1)[C@@](O)(CCN(C)C)c1cccc2ccccc12` is 7.23%; for `CCc1cc(=O)n(C)c(SC(C)C(=O)Nc2ccc(F)cc2)n1` (stereo not given) it is 115%.
Turning to `N#CCN(CCCCN1CCN(c2ccc(F)cc2)CC1)C(=O)OCc1ccccc1`, the XTT viability is 118%.
Then `CC(C(=O)Nc1ccc2oc(-c3ccncc3)nc2c1)c1ccccc1` (stereo not given), with 89.9%.
